NPC1 promoter act: qHTS Assay for NPC1 Promoter Activators; AID 485313, 2010; Potency, µM (titrated, usually from 9.22 µM), usual class: activators; Huh7 NPC1 promoter luciferase reporter, 24 h; 320,000 compounds, 2.4% hits; note: nearly all actives have a fitted effect of over 60% in size
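Luminescence from an NPC1 promoter-driven luciferase reporter in stably transfected Huh7 cells was measured after 24 h compound treatment at 37 °C, followed by 10 min ambient incubation with luciferase detection reagent.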
SMN2 splice up: qHTS Assay for Enhancers of SMN2 Splice Variant Expression; HEK293 SMN2-luciferase splicing reporter, luminescence, 30-36 h; 210,000 compounds, 2.8% hits; Potency, µM (titrated, usually from 46.1 µM), actives largely listed as activators; AID 1458, 2008; note: nearly all actives have a fitted effect of over 55% in size
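HEK293 cells carry an SMN2 […]–luciferase reporter in which exon 7 inclusion puts luciferase in frame. Cells were plated 10-12 h before compound addition, then incubated 30-36 h at 37C. ONE-Glo luminescence was read; sodium butyrate at 4.5 mM final served as control.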
Rab9 prom act: qHTS Assay for Rab9 Promoter Activators | Huh7 Rab9 promoter-luciferase reporter, luminescence, 24 h | Potency, µM (top dose mostly 9.22 µM), most hits filed as activators | 320,000 compounds, 2.8% hits | AID 485297, 2010; note: nearly all actives have a fitted effect of over 60% in size
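Quantitative HTS format; Huh7 Rab9-luciferase reporter cells (1500/well) receive compound 2 h post-plating, incubate 24 h at 37 °C, then get luciferase reagent for 10 min before luminescence reading.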
ELG1 DNA repair: qHTS screen for small molecules that inhibit ELG1-dependent DNA repair in human embryonic kidney (HEK293T) cells expressing luciferase-tagged ELG1 | HEK293T ELG1-luciferase reporter, luminescence, 16 h; DNA damage induced by 5-fluorouridine | Potency, µM (doses to about 46.1 µM), hits mostly inhibitors | 330,000 compounds, 2.3% hits; note: nearly all actives have a fitted effect of over 55% in size
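Reporter activity after DNA damage by 5-fluorouridine is monitored. Compound-treated cells incubate 16 hr at 37 °C, then ONE-Glo is added for 30 min before luminescence reading.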
ELG1 genotoxic: qHTS screen for small molecules that induce genotoxicity in human embryonic kidney (HEK293T) cells expressing luciferase-tagged ELG1; HEK293T ELG1-luciferase reporter, luminescence, 16 h; Potency, µM (doses to about 46 µM), hits mostly activators; 330,000 compounds, 1.3% hits; AID 504466, 2011; note: nearly all actives have a fitted effect of over 60% in size
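Step 1: seed 2,000 HEK293T ELG1-luciferase cells per well. Step 2: add compound or DMSO, incubate 16 hr at 37 °C. Step 3: ONE-Glo, 30 min at room temperature, read luminescence.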
FLuc counter: qHTS profiling assay for firefly luciferase inhibitor/activator using purifed enzyme and Km concentrations of substrates (counterscreen for miR-21 project); 360,000 compounds, 6.9% hits; purified FLuc, Km substrates, luminescence inhibition; Potency, µM (top dose mostly 57.5 µM), actives largely listed as inhibitors; Luciferin 4-monooxygenase (Photinus pyralis), P08659; note: nearly all actives have a fitted effect of over 55% in size
Target sequence (P08659 whole entry, looked up): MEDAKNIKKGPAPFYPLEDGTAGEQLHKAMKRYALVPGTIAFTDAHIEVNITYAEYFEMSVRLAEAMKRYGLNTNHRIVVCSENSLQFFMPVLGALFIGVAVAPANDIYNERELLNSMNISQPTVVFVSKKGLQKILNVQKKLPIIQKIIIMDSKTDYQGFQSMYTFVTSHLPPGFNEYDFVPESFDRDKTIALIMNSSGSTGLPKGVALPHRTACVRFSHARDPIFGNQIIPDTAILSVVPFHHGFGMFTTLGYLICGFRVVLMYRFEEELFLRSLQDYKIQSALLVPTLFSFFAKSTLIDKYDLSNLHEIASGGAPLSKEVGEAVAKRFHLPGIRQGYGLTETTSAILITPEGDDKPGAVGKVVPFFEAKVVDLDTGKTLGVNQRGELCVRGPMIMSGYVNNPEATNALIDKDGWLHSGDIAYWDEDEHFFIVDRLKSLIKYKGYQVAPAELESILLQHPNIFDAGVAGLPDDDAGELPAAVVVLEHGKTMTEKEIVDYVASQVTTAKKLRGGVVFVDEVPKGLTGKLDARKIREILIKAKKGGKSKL
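Purified P. pyralis luciferase, 10 nM final, with Km-level 10 uM D-luciferin and 10 uM ATP in 50 mM Tris acetate pH 7.5, 10 mM Mg acetate, 0.01% Tween-20, 0.05% BSA; 6-point qHTS titration about 60 µM downward; luminescence read.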
Hits are given with their value; - = inactive; ? = inconclusive; . = no result given; [ ] = remark or other dose. Sampled rows, rich in hits. Any-hit rate of the full collection: about 9.2%. Calls come from the whole dose curve; as a rule, active = well fitted curve in the direction sought with a large enough effect; inconclusive = small, poorly fitted or top-dose-only effect, or another doubt; inactive = no such curve, though single readings can be large; an effect the other way counts as inactive or inconclusive.

SMILES	NPC1 promoter act	SMN2 splice up	Rab9 prom act	ELG1 DNA repair	ELG1 genotoxic	FLuc counter
Cc1cc(Nc2cccc(Cl)c2)nc2ccc(NC(=O)COc3ccc(Cl)cc3)cc12	.	.	.	.	.	-
CCOC(=O)C1=C(C)NC(SC)=C(C#N)C1CC(C)C (stereo not drawn)	-	.	-	10µM	-	-
CCOc1ccc(CCNC(=O)COC(=O)c2cccc(N(C)C)c2)cc1OCC	4µM	.	1.6µM	?	1.8µM	-
Cc1ccc(C=NNC(=O)c2cc(-c3cccnc3)nc3ccccc23)o1	.	.	.	-	-	.
COc1ccc(OC)c(CNC(=O)CCCn2nc(C)c3c(C)n(-c4ccc(C)cc4)nc3c2=O)c1	.	.	.	.	.	-
CCCCSc1nnc(-c2ccc(C)cc2)n1C	4µM	?	3.5µM	?	-	?
Cc1ccc2c(=O)cc(C(=O)Nc3c(C)n(C)n(-c4ccccc4)c3=O)oc2c1	.	-	.	.	.	-
CN(C)c1ccc(NC(=O)CN2CCc3ccccc3C2)cc1	-	.	?	?	?	24µM
O=C(CSc1nc2c([nH]c3ccccc32)c(=O)n1-c1ccc(F)cc1)NCc1ccc(F)cc1	.	.	.	.	.	-
COc1ccc([C@]23Cc4ccccc4C(O2)C2=C(O3)C(=O)c3ccccc3C2=O)cc1	-[1.84 µM]	.	-[1.84 µM]	.	.	?
COc1cccc(OCCCOc2ccc([N+](=O)[O-])cc2Cl)c1	-	-	-	-	-	?
Cc1ccc(OCC(=O)N/N=C/c2cccn2C)cc1C	-	.	-	-	-	?
COCc1cc(C)nc2sc(C(=O)Nc3nccs3)c(N)c12	?	-	?	?	-	16.9µM
CCOC(=O)C1CCN(C(=O)Cn2ncc3c4ccccc4n(Cc4ccc(F)cc4)c3c2=O)CC1	.	-	.	.	.	-
O=C(NCCc1ccc(F)cc1)c1ccc([N+](=O)[O-])cc1	2.5µM	11µM	3.2µM	?	?	15µM
O=C(NC(=S)Nc1cccnc1)c1cccs1	-	.	-	?	-	?
Cn1ccc(NS(=O)(=O)c2cc(Br)ccc2Br)n1	-	.	-	-	-	-
O=C(NCc1ccco1)c1nc2c(nnn2Cc2ccccc2Cl)c(=O)[nH]1	-	-	-	21µM	-	-
Cc1ccc(NC(=O)Cc2c(O)c3ccccc3[nH]c2=O)c(C)c1	-	.	-	-	-	16.9µM
COc1cccc2[nH]c3c(N4CCCCC4)ncnc3c12	-	-	-	?	-	13µM
N/C(=N\OC(=O)c1cccc2ccccc12)c1ccc(Br)cc1	-	?	-	?	-	?
COCC(=O)Nc1nc2ccc(C)cc2s1	2.51µM	10µM	1.12µM	?	2.06µM	9.53µM
CCN(CC)c1ccc(C(=O)NNC(=O)c2cccn2C)cc1	?	.	3.55µM	?	?	?
COc1ccc(Oc2cc(C)c3ccccc3n2)cc1	-	-	-	?	-	?
CCCCN(C)CCNC(=O)c1c(C)oc2ncnc(N3CCOCC3)c12	.	.	.	.	.	-
SMILES	NPC1 promoter act	SMN2 splice up	Rab9 prom act	ELG1 DNA repair	ELG1 genotoxic	FLuc counter
COc1cccc(NC(=O)Cn2c(=O)n(CCCC(=O)NCc3ccc4c(c3)OCO4)c(=O)c3ccccc32)c1	.	-	.	.	.	-
COc1ccc(OCC(=O)N/N=C/c2ccc(N(C)C)cc2)cc1	-	-	-	-	-	13µM
CCOC(=O)c1ccccc1NC(=O)COc1ccccc1-c1nnc(-c2ccccc2)o1	.	.	.	.	.	-
Clc1cccc(-c2ccc(CNCc3ccccn3)o2)c1	-	.	-	-	-	?
Cc1ccc(C(=O)CSC2=C(C#N)C(c3ccco3)C3=C(CCCC3=O)N2)cc1 (stereo not drawn)	-	-	-	6.5µM	-	-
Cc1nc2cc(C(=O)NCCC3=CCCCC3)ccc2n1-c1ccc(Br)cc1	.	.	.	.	.	-
Clc1cccc(-c2nc(NCCCN3CCOCC3)c3ccccc3n2)c1	-	-	-	?	-	-
Cc1cc(NC(=O)c2sc3ccccc3c2O)no1	1.6µM	.	3.2µM	?	10µM	9.5µM
COc1cccc(-c2nc3c(c(C)nn3-c3ccccc3)c3cc(OC)c(OC)cc23)c1	.	-	.	.	.	-
Cc1cccc(/C(N)=N/OC(=O)Cc2cccs2)c1	?	-	?	?	?	13µM
CC(=O)c1ccc(OCCCCCCCOc2ccc(C(C)=O)cc2)cc1	-	.	-	-	-	-
CC(C)NC(=O)c1cc(-c2ccc3c(c2)OCO3)on1	0.56µM	.	0.63µM	?	?	3.8µM
CCOCCCNC(=O)C(c1ccccc1)N(Cc1cccs1)C(=O)c1ccc(NC(C)=O)cc1 (stereo not drawn)	.	-	.	.	.	-
O=S(=O)(/C(=C/c1ccc(C(F)(F)F)cc1)c1nc2ccccc2[nH]1)c1ccccc1	-	-	-	16µM	-	-
C=CCn1c(Oc2cc(C)ccc2C)nc2c1c(=O)n(C)c(=O)n2C	-	-	-	?	-	-
Cc1oc2ncn(C)c(=O)c2c1C(=O)N1CCN(c2ccccc2F)CC1	.	-	.	.	.	-
NC(=O)C1CCN(C(=O)c2ccc(NS(=O)(=O)c3ccc(F)c(F)c3)cc2)CC1	-	.	-	-	-	-
CCOc1ccc(-c2cc3c(=O)n(CC(=O)NCc4ccc(Cl)cc4)ccn3n2)cc1	.	.	.	.	.	-
O=C(CSc1nnc(-c2ccccc2)c(-c2ccccc2)n1)NCc1ccco1	-	-	-	23µM	-	-
CCC(C)(C)C1CCc2[nH]nc(C(=O)N/N=C(\C)c3ccco3)c2C1 (stereo not drawn)	3.16µM	.	1.12µM	?	?	2.39µM
Cc1ccc(CSc2nnc(CC(=O)Nc3ccc(C)cc3)n2C)cc1	-	-	-	-	-	-
COc1cccc(C(=O)NCCSc2c(C)[nH]c3ccccc23)c1OC	-	.	-	23µM	-	-
CN(C)c1ccc(/C=N/NC(=O)C(=O)/C=C2\NC3(CCCC3)Cc3ccccc32)cc1	-	-	-	12µM	-	-
O=C(N/N=C/c1ccccn1)c1cc(-c2ccccc2)nc2ccccc12	-	.	-	-	?	13µM
Cc1ccc2c(c1)sc[n+]2Cc1ccccc1	-	-	-	?	?	5.36µM
Cc1cc2nc(-c3ccc[nH]c3=O)[nH]c2cc1C	?	.	0.5µM	?	?	0.34µM
COc1ccc(-n2cc(CNCCc3ncc(C)[nH]3)c(-c3ccccc3Cl)n2)cc1	-	.	-	?	-	-
Clc1nc2ccccc2cc1-c1nnn(-c2ccccc2)n1	3.2µM	.	1.6µM	?	16µM	2.4µM
COCCCn1[nH]c2c3c(ccc2c1=O)C(=O)c1ccccc1C3=O	-	-	-	26µM	-	?
CCC1(c2ccccc2)NC(=O)N(CC(=O)NNC(=O)c2ccoc2C)C1=O (stereo not drawn)	-	.	-	-	-	-

Assay outcomes as filed in PubChem.
